From the supplement of paper PMC10849652
About 8,800 targets were measured; listed, in parts, are those with a hit and a random draw of the rest. About 0.5% of all pairs of compound and target were hits. Unmarked numbers belong to inactive results.

What was measured:
Assay in all cases: log2 fold change, soluble protein after heating vs DMSO (PISA); higher = thermal stabilisation; K562 lysate, 10 uM; active = over 0.2 and 3.5 SD of the protein, either way, in both replicates (recomputed)
[1] = compound: Cc1cn(-c2cc(NC(=O)c3ccc(C)c(Nc4nccc(-c5cccnc5)n4)c3)cc(C(F)(F)F)c2)cn1 [nilotinib]
Procedure, shortened: (§1)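 Soluble protein was defined as the supernatant remaining after 21,000xg for 90 min, following pooling of heated aliquots and adjustment to 0.5% NP-40 at 4°C. Before that, crude K562 extract at 1 mg/mL protein in PBS pH 7.4 with 1 mM MgCl2 was treated with 10 μM compound for 30 min and heated for 3 min across 48°C-58°C. Quantification used TMTpro 16plex LC-MS/MS with channel sums equalised, and values are log-two fold changes in thermal stability relative to solvent controls from duplicates.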

[2] = compound: Cc1nc(Nc2n[nH]c3c2CN(C(=O)N[C@H](CN(C)C)c2ccccc2)C3(C)C)c2sccc2n1
Procedure, shortened: as §1

[3] = compound: Cc1nc(Nc2ncc(C(=O)Nc3c(C)cccc3Cl)s2)cc(N2CCN(CCO)CC2)n1 [dasatinib]
Procedure, shortened: as §1

[4] = compound: Cc1ncc(-c2ccnc(Nc3ccc(S(C)(=O)=O)cc3)n2)n1C(C)C
Procedure, shortened: as §1

[5] = compound: Cn1cc(-c2ccc3c(c2)CCN3C(=O)Cc2cccc(C(F)(F)F)c2)c2c(N)ncnc21
Procedure, shortened: as §1

[6] = compound: Cn1cc(CNCC2CCN(c3ncc(C(=O)NO)cn3)CC2)c2ccccc21 [quisinostat]
Procedure, shortened: as §1

[7] = compound: Cn1cncc1[C@@](N)(c1ccc(Cl)cc1)c1ccc2c(c1)c(-c1cccc(Cl)c1)cc(=O)n2C [tipifarnib]
Procedure, shortened: as §1

[8] = compound: NC(=O)Nc1cc(-c2cccc(F)c2)sc1C(=O)N[C@H]1CCCNC1
Procedure, shortened: as §1

[9] = compound: NC(=O)c1cnc(N[C@@H]2CCCC[C@@H]2N)nc1Nc1cccc(-n2nccn2)c1
Procedure, shortened: as §1

[10] = compound: NC1(c2ccc(-c3nc4ccn5c(=O)[nH]nc5c4cc3-c3ccccc3)cc2)CCC1
Procedure, shortened: as §1

[11] = compound: NCC(=O)Nc1ccc(-n2nc(C(F)(F)F)cc2-c2ccc3c(ccc4ccccc43)c2)cc1
Procedure, shortened: as §1

[12] = compound: O=C(CCCCCCC(=O)Nc1ccccc1)NO [vorinostat]
Procedure, shortened: as §1

[13] = compound: O=C(O)c1ccc2c(c1)nc(Nc1cccc(Cl)c1)c1ccncc12 [silmitasertib]
Procedure, shortened: as §1

[14] = compound: O=C1NC(=O)C(c2cnc3ccccn23)=C1c1cn2c3c(cc(F)cc13)CN(C(=O)N1CCCCC1)CC2
Procedure, shortened: as §1

[15] = compound: c1cn2cc(-c3ccc4cn[nH]c4c3)nc(Nc3ccc(N4CCOCC4)cc3)c2n1 [entospletinib]
Procedure, shortened: as §1

Sequence of UniProt Q13885 (Q13885 whole entry, looked up): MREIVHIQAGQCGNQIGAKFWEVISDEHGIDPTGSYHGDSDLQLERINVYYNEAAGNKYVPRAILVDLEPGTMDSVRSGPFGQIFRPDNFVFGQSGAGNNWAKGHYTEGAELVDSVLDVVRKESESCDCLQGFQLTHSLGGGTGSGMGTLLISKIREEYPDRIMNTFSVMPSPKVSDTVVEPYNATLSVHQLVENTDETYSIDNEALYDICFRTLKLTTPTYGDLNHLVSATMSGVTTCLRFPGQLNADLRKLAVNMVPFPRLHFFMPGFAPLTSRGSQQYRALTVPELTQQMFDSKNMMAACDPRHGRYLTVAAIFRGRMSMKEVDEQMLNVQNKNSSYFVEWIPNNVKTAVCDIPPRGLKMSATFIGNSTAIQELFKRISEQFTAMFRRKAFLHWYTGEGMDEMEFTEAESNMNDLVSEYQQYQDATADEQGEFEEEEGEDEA
Sequence of UniProt O43399 (O43399 whole entry, looked up): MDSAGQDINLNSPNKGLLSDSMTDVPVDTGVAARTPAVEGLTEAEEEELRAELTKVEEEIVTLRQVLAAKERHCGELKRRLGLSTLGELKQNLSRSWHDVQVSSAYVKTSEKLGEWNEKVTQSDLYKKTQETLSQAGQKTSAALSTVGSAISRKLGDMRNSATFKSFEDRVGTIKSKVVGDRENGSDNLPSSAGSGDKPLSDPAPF
Sequence of UniProt Q6N022 (Q6N022 whole entry, looked up): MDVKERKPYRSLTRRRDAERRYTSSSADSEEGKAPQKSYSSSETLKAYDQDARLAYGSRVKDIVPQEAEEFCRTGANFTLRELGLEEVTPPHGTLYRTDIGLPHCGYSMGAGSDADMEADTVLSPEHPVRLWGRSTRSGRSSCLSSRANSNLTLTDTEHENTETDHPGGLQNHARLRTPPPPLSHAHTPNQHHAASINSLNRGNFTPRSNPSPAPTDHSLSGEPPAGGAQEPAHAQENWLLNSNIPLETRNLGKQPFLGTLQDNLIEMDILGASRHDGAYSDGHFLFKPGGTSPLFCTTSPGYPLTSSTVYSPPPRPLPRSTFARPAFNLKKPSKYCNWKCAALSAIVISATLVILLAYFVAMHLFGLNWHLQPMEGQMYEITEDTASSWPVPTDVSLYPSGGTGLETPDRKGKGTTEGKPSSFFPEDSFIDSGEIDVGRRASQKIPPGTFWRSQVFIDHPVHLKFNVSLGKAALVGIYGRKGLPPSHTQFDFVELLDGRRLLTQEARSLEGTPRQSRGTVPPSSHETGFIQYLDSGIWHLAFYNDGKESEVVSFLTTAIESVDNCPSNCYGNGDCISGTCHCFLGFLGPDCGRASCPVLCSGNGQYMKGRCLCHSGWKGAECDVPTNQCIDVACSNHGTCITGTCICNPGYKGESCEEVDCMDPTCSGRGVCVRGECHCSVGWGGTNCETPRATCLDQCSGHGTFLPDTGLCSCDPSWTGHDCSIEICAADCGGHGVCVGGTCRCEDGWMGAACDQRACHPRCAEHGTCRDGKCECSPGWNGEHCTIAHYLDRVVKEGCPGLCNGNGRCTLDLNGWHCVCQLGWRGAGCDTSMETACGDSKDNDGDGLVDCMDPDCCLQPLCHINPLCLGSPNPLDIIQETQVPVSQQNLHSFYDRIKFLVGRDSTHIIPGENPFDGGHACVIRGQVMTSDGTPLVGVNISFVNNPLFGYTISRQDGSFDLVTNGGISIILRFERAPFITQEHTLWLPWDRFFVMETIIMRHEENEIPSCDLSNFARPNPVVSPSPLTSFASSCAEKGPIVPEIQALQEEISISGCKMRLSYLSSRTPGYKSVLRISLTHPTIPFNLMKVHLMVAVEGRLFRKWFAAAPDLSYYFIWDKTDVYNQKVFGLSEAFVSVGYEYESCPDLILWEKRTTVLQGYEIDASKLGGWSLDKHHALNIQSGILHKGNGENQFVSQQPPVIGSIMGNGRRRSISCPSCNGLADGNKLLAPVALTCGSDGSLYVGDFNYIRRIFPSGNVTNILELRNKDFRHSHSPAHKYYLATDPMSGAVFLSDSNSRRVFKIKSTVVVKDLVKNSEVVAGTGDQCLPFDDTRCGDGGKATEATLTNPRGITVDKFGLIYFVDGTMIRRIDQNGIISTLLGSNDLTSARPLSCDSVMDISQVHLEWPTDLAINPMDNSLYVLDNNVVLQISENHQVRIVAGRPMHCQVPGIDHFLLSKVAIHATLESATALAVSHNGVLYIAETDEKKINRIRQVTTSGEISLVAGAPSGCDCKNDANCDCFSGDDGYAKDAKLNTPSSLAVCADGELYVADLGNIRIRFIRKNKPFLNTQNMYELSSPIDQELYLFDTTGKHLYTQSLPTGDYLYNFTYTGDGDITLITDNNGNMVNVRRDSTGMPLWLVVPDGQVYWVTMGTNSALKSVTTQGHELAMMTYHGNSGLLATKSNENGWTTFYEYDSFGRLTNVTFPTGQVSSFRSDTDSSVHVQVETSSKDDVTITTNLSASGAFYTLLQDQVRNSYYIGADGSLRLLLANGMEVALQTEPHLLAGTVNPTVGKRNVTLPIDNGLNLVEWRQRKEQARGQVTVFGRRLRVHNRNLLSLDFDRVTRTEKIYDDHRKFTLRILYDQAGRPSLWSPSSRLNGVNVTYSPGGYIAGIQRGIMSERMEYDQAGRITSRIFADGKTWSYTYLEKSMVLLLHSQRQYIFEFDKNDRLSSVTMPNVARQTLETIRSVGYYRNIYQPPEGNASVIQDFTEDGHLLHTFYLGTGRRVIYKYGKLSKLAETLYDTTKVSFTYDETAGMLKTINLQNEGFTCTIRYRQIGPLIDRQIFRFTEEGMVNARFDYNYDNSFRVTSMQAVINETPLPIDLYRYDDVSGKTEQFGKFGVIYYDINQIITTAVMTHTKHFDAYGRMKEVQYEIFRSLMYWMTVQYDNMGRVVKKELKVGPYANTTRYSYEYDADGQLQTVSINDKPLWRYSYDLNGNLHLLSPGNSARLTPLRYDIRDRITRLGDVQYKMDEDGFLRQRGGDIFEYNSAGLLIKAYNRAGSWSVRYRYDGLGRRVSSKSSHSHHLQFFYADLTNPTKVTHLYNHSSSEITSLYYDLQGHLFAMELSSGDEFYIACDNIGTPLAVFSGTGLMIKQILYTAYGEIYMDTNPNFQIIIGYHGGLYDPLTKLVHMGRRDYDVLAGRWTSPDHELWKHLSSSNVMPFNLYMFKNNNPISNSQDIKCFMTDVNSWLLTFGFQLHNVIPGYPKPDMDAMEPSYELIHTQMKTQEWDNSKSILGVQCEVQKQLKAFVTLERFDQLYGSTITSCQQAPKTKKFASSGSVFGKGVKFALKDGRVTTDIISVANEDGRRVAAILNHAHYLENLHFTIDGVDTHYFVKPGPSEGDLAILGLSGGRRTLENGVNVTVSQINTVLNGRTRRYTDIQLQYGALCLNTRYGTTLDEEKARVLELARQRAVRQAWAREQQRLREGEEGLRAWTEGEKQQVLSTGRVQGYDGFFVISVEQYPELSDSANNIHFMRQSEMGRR
Sequence of UniProt Q53H54 (Q53H54 whole entry, looked up): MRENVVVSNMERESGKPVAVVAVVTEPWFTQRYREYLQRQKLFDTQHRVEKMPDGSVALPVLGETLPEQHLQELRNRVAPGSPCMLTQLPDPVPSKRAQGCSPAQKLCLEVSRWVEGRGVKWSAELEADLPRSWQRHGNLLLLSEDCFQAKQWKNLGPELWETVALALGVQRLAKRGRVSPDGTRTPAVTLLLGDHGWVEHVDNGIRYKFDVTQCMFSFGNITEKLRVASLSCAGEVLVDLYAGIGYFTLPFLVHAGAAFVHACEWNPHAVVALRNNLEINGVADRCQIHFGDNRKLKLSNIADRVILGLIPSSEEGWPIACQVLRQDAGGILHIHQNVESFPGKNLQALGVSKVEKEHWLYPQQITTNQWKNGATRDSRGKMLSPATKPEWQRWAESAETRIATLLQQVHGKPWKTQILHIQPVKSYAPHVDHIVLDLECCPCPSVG
Sequence of UniProt P06753 (P06753 whole entry, looked up): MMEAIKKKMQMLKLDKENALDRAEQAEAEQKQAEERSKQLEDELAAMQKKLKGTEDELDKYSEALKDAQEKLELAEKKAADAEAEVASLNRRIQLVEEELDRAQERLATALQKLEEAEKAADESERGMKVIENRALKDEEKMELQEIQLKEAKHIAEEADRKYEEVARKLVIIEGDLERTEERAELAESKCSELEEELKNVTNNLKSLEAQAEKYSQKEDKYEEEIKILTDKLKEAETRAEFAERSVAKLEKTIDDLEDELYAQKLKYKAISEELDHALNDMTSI
Sequence of UniProt Q96BZ9 (Q96BZ9 whole entry, looked up): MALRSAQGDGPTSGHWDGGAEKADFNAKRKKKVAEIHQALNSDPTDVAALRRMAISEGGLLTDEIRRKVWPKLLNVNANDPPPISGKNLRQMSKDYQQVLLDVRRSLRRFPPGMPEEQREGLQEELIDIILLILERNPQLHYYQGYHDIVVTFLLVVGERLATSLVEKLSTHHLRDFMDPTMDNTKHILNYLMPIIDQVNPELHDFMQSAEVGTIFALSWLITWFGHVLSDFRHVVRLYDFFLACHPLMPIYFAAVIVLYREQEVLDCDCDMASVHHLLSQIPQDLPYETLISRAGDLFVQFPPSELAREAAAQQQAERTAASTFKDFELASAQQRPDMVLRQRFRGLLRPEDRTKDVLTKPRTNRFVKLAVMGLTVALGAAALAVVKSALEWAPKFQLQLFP
Sequence of UniProt Q9BRN9 (Q9BRN9 whole entry, looked up): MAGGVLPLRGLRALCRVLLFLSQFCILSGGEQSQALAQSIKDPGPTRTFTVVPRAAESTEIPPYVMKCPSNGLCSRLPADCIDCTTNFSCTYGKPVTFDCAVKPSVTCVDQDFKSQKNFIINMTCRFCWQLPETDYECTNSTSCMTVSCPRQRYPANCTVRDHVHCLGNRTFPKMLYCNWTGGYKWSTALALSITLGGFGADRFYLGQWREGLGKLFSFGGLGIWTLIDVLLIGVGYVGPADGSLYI
Sequence of UniProt P62328 (P62328 whole entry, looked up): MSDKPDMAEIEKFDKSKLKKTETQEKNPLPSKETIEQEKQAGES

Target	log2 fold change [1]	log2 fold change [2]	log2 fold change [3]	log2 fold change [4]	log2 fold change [5]	log2 fold change [6]	log2 fold change [7]	log2 fold change [8]	log2 fold change [9]	log2 fold change [10]	log2 fold change [11]	log2 fold change [12]	log2 fold change [13]	log2 fold change [14]	log2 fold change [15]
TRMT12 (UniProt Q53H54)	-0.02	-0.005	-0.032	0.062	-0.017	-0.074	-0.007	0.117	-0.009	0.004	0.045	-0.35 (active)	-0.039	-0.043	-0.125
TUBB2A (UniProt Q13885)	-0.005	-0.002	-0.049	-0.02	-0.001	-0.035	0.009	0.043	0.003	0.007	0.034	-0.759 (active)	0.016	-0.004	-0.012
UBR4 (UniProt Q5T4S7)	0.007	0.002	-0.027	0.001	0.018	-0.014	-0.001	0.023	-0.005	-0.001	0	-0.14	0.027	-0.008	0.009
TFCP2 (UniProt Q12800)	0.042	0.023	-0.015	0.023	0.02	-0.072	-0.022	0.066	0.066	-0.059	-0.072	-0.465 (active)	0.045	0.029	0.051
TASP1 (UniProt Q9H6P5)	-0.319	-0.062	-0.124	0.077	-0.003	-0.094	0.089	0.046	-0.053	-0.056		0.481 (active)	-0.018	0.029	0.21
TENM4 (UniProt Q6N022)						-0.13		0.033	-0.081					0.143	
TCF3 (UniProt X6REB3)											-0.257				
TPM3 isoform 3 (UniProt P06753)			0.05		0.106	0.112		-0.09	0.001	-0.035	-0.111	0.048	-0.047	-0.15	-0.024
UBAP2, A0A0D9SFI5						0.151		0.111						-0.094	
TPD52L2 isoform 3 (UniProt O43399)	0.055	0.035		0.008			0.134			0.074		0.258	-0.058		
UBR4 isoform 4 (UniProt Q5T4S7)			-0.083		-0.158				-0.078	0.049	-0.145	-0.792 (active)	-0.004		0.205
TMSB4X (UniProt P62328)	-0.105	-0.107		0.115		-0.024	-0.071	0.263	-0.027	0		0.103	-0.076	0.219	-0.158
TM2D3 (UniProt Q9BRN9)										-0.09		0.096	0.339		-0.184
UCP2 (UniProt P55851)	0.144	-0.186		-0.137		-0.022	0.142	0.059			-0.12			0.035	
TBC1D20 isoform 3 (UniProt Q96BZ9)			0.027		-0.053	-0.021		0.067	-0.072	-0.006	-0.118	0.088	-0.013	0.058	0.02
TTLL12 (UniProt V9GY16)						-0.436		-0.021		0.039	0.115	0.076	-0.298	0.035	0.103
